Compounds with a hit are over-represented: about 2.4% of the library has one in this group of screens.
D2 ag-1 = D2 dopamine receptor (human) agonism; HEK293 T-REx D2 cells, calcium flux agonist mode; activation, % at 2 µM; 340,000 compounds, 0.53% hits; AID 485358;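 active = activation over 3 SD above normal in the single-dose calcium agonist read, cut at about 30% in these data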; note: 0% is about no effect
Target sequence (P14416 whole entry, looked up): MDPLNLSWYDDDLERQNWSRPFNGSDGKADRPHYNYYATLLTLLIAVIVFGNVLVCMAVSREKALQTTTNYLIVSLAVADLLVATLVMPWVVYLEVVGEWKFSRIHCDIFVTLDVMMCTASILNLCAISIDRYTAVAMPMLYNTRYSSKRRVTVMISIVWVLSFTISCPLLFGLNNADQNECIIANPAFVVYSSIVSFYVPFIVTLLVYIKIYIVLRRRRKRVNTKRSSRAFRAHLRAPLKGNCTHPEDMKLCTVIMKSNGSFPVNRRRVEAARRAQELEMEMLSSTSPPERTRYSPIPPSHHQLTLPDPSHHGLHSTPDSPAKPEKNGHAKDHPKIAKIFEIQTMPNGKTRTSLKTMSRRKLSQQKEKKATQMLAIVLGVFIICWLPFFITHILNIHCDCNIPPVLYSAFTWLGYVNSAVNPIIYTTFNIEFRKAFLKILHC
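Tetracycline-induced HEK293 T-REx cells with force-coupled D2 receptor, plated overnight at 30 C, loaded with no-wash calcium dye. After a 10 s baseline, compound was pin-added and calcium flux read kinetically for 180 s; calcium rises flagged agonists.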
D2 PAM-1 = positive allosteric modulators of human D2 dopamine receptor; potentiation, % at 10 µM; P14416; 340,000 compounds, 0.34% hits; HEK293 T-REx D2, calcium flux, EC20 dopamine potentiation;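 active = potentiation over 3 SD above the plate norm, cut at about 30% in these data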; note: 0% is about no effect
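Using a no-wash calcium dye in inducible, force-coupled HEK293 Trex cells expressing D2, we tracked fluorescence each second for 180 s after compound, then for 180 s after EC20 dopamine to detect augmented signalling.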
D2 ag-2 = activates the human D2 dopamine receptor; 360,000 compounds, 0.084% hits; DiscoveRx PathHunter D2 beta-arrestin, luminescence, 90 min; 100% = 57 uM dopamine signal; activation, % (no concentration beside the values); P14416; in the data active = activation above about 40%; inconclusive = between about 15% and that limit
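DiscoveRx PathHunter D2 beta-arrestin cells (2,100/well) attached overnight, then compound-stimulated 90 min at 37 C in HBSS/10 mM HEPES/0.1% Tween-20 buffer; beta-galactosidase complementation read by luminescence after 1 h at ambient temperature. Dopamine 57 uM final (EC100) as control.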
D2 PAM-2 = human D2 receptor positive allosteric modulation; P14416; DiscoveRx D2 beta-arrestin cells, luminescence, 90 min; 100% = 57 uM dopamine signal; potentiation, % (concentration not given with the values); 360,000 compounds, 0.23% hits; in the data active = potentiation above about 50%; inconclusive = mostly about 30% to 49%
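D2 cells co-treated with compound plus 50 nM dopamine (EC20) for 90 min at 37 deg C to detect potentiation. Beta-arrestin recruitment was read as enzyme-fragment luminescence after 1 h at ambient temperature. Full response was set by 57 uM dopamine.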
D2 antag = antagonists of human D2 dopamine receptor; P14416; HEK293 TREx D2 cells, calcium flux, dopamine EC80; 340,000 compounds, 2% hits; inhibition, % at 10 µM; AID 485344; in the data active = inhibition above about 30%; inactive = below that, where a call was filed; note: 0% is about no effect
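Tetracycline-induced HEK293 T-REx cells expressing D2 force-coupled to calcium signalling were dye-loaded, exposed to compound for 180 s, then challenged with an EC80 of dopamine; calcium flux was followed kinetically for a further 180 s.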
* hit, by the source's call; u = inconclusive; x = no result shown.

SMILES	D2 ag-1	D2 PAM-1	D2 ag-2	D2 PAM-2	D2 antag
COC(=O)Cn1c(SCc2ccccc2)nc2ccccc21	-1	31*	-1	-4	-1
Cc1c(Cl)cccc1N1C(=O)CC(N(O)c2ccccc2)C1=O (configuration not stated)	1	7	6	55*	0
O=C(CSc1ncnc2nc[nH]c12)c1ccc(Cl)cc1	2	3	6	-1	14
COCc1cccc(C(=O)NC(c2ccccc2)c2ccccc2)c1	-1	2	0	4	3
CCOCCCNc1ncc2c(n1)CC(c1ccc(C)cc1)CC2=O (configuration not stated)	0	3	0	-9	15
Cc1c(Cl)cccc1NC(=O)CC1NCCNC1=O (configuration not stated)	0	8	-2	-12	34*
CCCn1c(NCc2ccccc2C)nc2ccccc21	2	-20	x	x	x
CCc1cc(C(=O)NCC(c2cccs2)N2CCOCC2)sc1C (configuration not stated)	0	-5	-2	-38	31*
Cc1cc(C=O)c(C)n1-c1ccc(Cl)c(C(=O)O)c1	-1	-13	3	9	37*
O=C(c1cc(COc2ccc(F)cc2F)on1)N1CC[C@@H]2CCCC[C@H]2C1	-1	1	-4	64*	-8
Cc1cccc(C(C)C)c1NC(=O)COC(=O)CN1C(=O)C2CC=CCC2C1=O (configuration not stated)	1	5	-4	-11	-3
COc1ccc(/C=N/NC(=O)c2sccc2OCc2ccc(F)cc2)cc1OC	-1	-8	-2	17	37*
CCOc1ccc(C(=O)Nc2nnc(C)s2)cc1OCC	0	-7	-1	-6	6
CC1C=CCC2C(=O)N(c3ccccc3OC(=O)c3ccco3)C(=O)C12 (configuration not stated)	1	3	-3	-6	-16
CCOC(=O)C1=C(C)N=c2s/c(=C3/C(=O)Nc4ccccc43)c(=O)n2C1c1ccc(C)cc1 (configuration not stated)	-1	3	-5	-18	-6
C=CCc1ccc(OCC(O)CN2CCc3ccccc3C2)c(OC)c1 (configuration not stated)	0	-13	-3	-28	47*
CS(=O)(=O)c1ccc(NCC2CCCO2)c([N+](=O)[O-])c1 (configuration not stated)	0	125*	-5	-9	-1
Cc1c(Cl)cccc1NS(=O)(=O)c1ccccc1	x	x	-3	-4	x
O=C(NCCCN1CCN(c2cccc(Cl)c2)CC1)c1ccc(N2CCCC2=O)cc1	0	-2	3	-2	-14
Cc1ccc(-c2nnn(CC(=O)N(c3ccc4c(c3)OCCO4)C(C(=O)NCC3CCCO3)c3ccc(F)cc3)n2)o1 (configuration not stated)	-1	1	-16	-15	2
Cc1ccc(NC(=O)CCNS(=O)(=O)c2ccc3[nH]c(=O)oc3c2)cc1	x	x	-4	-11	x
COc1ccc(C)cc1NC(=O)c1ccc(CN2CCc3ccccc3C2)cc1	1	-13	-1	-14	26
CCOC(=O)C1CCCN(Cc2c(Cl)cccc2Cl)C1 (configuration not stated)	0	0	-3	-13	-10
FC(F)Oc1ccc(NC(=S)NC2CCCCCCC2)cc1	2	15	-3	2	33*
CSCC[C@H](NC(=O)c1cc2c([nH]c3ccccc32)c(-c2ccccc2)n1)C(=O)O	0	5	-3	-5	3
SMILES	D2 ag-1	D2 PAM-1	D2 ag-2	D2 PAM-2	D2 antag
Cc1cc(NC(=O)C23CCC(C)(C(=O)O2)C3(C)C)no1 (configuration not stated)	1	-3	-2	-2	-12
Cc1cc(CN2CCCC(C(=O)Nc3cccc(-n4cccn4)c3)C2)cc(C)c1O (configuration not stated)	1	-22	-4	-34	38*
O=[N+]([O-])c1ccc(Oc2cccnc2)nc1	1	-6	6	-1	-6
CC(=O)Nc1ccc(OCC(O)CN2CCN(c3ccc(C)c(Cl)c3)CC2)cc1 (configuration not stated)	0	10	2	-16	21
O=C(NCc1ccc(Cl)cc1)c1cc2ccc3cccnc3c2[nH]1	0	1	x	x	x
CCn1c2ccccc2c2cc(NC(=O)c3cccc([N+](=O)[O-])c3)ccc21	1	-12	1	-2	42*
COc1ccccc1N1CCN(CC(O)COc2ccc(C)c(C)c2)CC1 (configuration not stated)	x	x	-2	-20	x
O=c1nc(/C=C/c2ccccc2C(F)(F)F)cc(C(F)(F)F)[nH]1	-2	9	-3	-10	32*
Cc1ccc(C(=O)NC(=S)Nc2cccnc2Cl)cc1	-2	40*	-7	-16	-7
CNc1snc(C)c1C(=O)OCC(=O)N(C)Cc1ccccc1	0	-7	u	3	35*
CN1C2CCC1CC(OC(c1ccccc1)c1ccccc1)C2 (configuration not stated)	0	-24	-3	-24	36*
COc1cccc(NC(=S)N(CCCN2CCCC(C)C2)Cc2cccs2)c1 (configuration not stated)	3	-28	1	-15	59*
O=C1NC(c2cccs2)Nc2ccccc21 (configuration not stated)	-2	7	-3	-23	1
COc1cc(OC)cc(C(=O)NC2CCN(CCCOc3ccccc3)CC2)c1	0	-11	-5	-5	47*
COc1cccc(OC)c1OCCCNC1CCCC1	0	-30	-4	-3	48*
O=C(Cc1ccccc1)N[C@@H](Cc1ccc(O)cc1)C(=O)O	0	3	x	x	36*
CN1C(=O)C(CC(=O)Nc2ccc(F)cc2)N(NC(=O)c2cccc(F)c2)C1=S (configuration not stated)	1	8	-4	-12	-14
CCCN1C(=O)/C(=C\C=C2\N(CC)c3ccccc3C2(C)C)SC1=S	22	-9	-1	-8	1
CCOC(=O)C(NC(=O)CCl)(Nc1sc(C)c(CC)c1C#N)C(F)(F)F (configuration not stated)	-1	17	-2	-18	6
CC1CCN(Cc2c(C(=O)N/N=C/c3cccc(Cl)c3)nnn2-c2nonc2N)CC1	0	38*	1	-13	-8
CCN(CC(=O)NCc1ccc(F)cc1)Cc1cc(=O)n2ccsc2n1	0	2	1	0	-34
COc1ccc(-n2c(CN3CCN(c4ccccn4)CC3)nc3ccc([N+](=O)[O-])cc3c2=O)c(OC)c1	36*	-6	0	-8	6
O=C(Cc1ccc(F)cc1)OCC(=O)N1CCN(S(=O)(=O)c2ccc(Cl)cc2)CC1	0	3	-3	-8	14
CCOc1ccc(NC(=S)NCc2ccc3[nH]c(C)cc3c2)cc1	-1	-7	0	-14	18
CCOc1ccc2cc(S(=O)(=O)n3ccnc3C)ccc2c1	0	37*	-3	-4	-5
COc1ccc(S(=O)(=O)N(C)C)cc1NC(=O)c1ccc2c(c1)NC(=O)C(C)S2 (configuration not stated)	-1	-21	-4	-36	77*
COc1cc(NC(=O)CN(C)S(=O)(=O)c2ccc3c(c2)CC(C)N3C(C)=O)cc(OC)c1OC (configuration not stated)	0	-3	10	-6	-2

Assay outcomes: PubChem, National Center for Advancing Translational Sciences (NCATS)
